From PubChem BioAssay
Autofluor counter: flagged as autofluorescent in microsphere protease counterscreen; compound autofluorescence counterscreen, microsphere flow cytometry; hits give high values; fluorescence intensity (test concentration not listed); hit rate 3.1% among 360,000; AID 624483; in the data active = fluorescence intensity above about 16000; inconclusive = no clear call, values can overlap the other calls
GDH-TPI counter: GDH-TPI coupling enzyme inhibitors, primary screen, artefact control for M. tuberculosis FBA inhibitor project, biochemical, absorbance, full deck | AID 588335, 2011 | hit rate 1.2% among 360,000 | GDH-TPI coupled enzyme counterscreen, NADH absorbance | inhibition, % at 4.8 µM; in the data active = inhibition above about 30%
BoNT F protease: BoNT/F light chain protease inhibitors, primary screen, biochemical, flow cytometry, MLPCN library | Botulinum neurotoxin type F light chain protease (Clostridium botulinum) | inhibition, % at 10 µM | Multiplex microsphere protease cleavage assay | AID 588497, 2011 | hit rate 0.22% among 360,000; in the data active = inhibition above about 35%, passing the limit was not always enough; inconclusive = no clear call, values can overlap the other calls
BoNT A protease: BoNT/A light chain protease inhibitors, primary screen, biochemical, flow cytometry, MLPCN library. multiplex microsphere protease substrate cleavage. Botulinum neurotoxin type A light chain protease (Clostridium botulinum A str. ATCC 3502). inhibition, % at 10 µM. hit rate 0.17% among 360,000
Mtb FBA inh: Mtb FBA enzyme inhibitors, primary screen, biochemical, fluorescence, strain H37Rv. inhibition, % at 1 µM. Fructose-bisphosphate aldolase (Mycobacterium tuberculosis (strain ATCC 25618 / H37Rv)), …. hit rate 2.3% among 360,000. purified M. tuberculosis FBA, fluorescence read-out. AID 588726, 2011; in the data active = inhibition above about 27%
Target sequence (P9WQA3 whole entry, looked up): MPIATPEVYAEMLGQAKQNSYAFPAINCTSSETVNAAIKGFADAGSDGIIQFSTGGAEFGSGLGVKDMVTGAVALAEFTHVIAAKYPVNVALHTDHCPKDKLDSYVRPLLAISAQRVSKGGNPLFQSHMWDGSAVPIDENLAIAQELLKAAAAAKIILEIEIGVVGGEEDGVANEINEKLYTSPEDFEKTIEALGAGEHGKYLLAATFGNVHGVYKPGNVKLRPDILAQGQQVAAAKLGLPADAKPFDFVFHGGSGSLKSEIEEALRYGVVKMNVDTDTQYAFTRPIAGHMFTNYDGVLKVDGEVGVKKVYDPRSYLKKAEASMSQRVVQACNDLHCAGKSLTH
Anthrax LF prot: Bacillus anthracis LF protease inhibitors, primary screen, biochemical, multiplex microsphere, MLPCN library | Lethal factor (Bacillus anthracis), P15917 | multiplex microsphere protease cleavage assay | inhibition, % at 10 µM | hit rate 0.12% among 360,000 | AID 588501, 2011
Of the large screens only hits and unclear results are named; the others gave an inactive call. An excerpt weighted towards active compounds, which were near 6.6% of everything screened. Rule as the data show it, unless noted: active = inhibition above about 30%; inconclusive = no clear call, values can overlap the other calls; inactive = below that.

Cc1ccc(OCc2ccc(C(=O)Nc3c(C)nn(Cc4c(F)c(F)c(F)c(F)c4F)c3C)o2)c([N+](=O)[O-])c1	Autofluor counter 23883
CC(=O)Nc1ccc(S(=O)(=O)NC2(C(F)(F)F)NC(=O)N(c3ccc(C)cc3)C2=O)cc1 (stereo unspecified)	none
C[C@H](CO)N1C[C@H](C)[C@@H](CN(C)C(=O)Nc2ccc(F)cc2)Oc2ncc(-c3ccc(F)cc3)cc2C1=O	none
Cc1cc(C)n2nc(C(=O)OCC(=O)N3CC(C)CC(C)C3)nc2n1 (stereo unspecified)	none
Cn1c(=O)c2c(nc(CN3CCC(C(N)=O)CC3)n2CCc2ccccc2)n(C)c1=O	Autofluor counter 19348, BoNT A protease inconclusive
CCCCn1c(NC(=O)c2ccccc2)c(C#N)c2nc3ccccc3nc21	none
CCC1=NN2C(=N)/C(=C\c3cccn3-c3c(C)cccc3C)C(=O)N=C2S1	GDH-TPI counter 44
CC(=O)c1c(C(C)=O)c(C)n(Cc2ccc3c(c2)OCO3)c1C	Autofluor counter 22217
CN(/N=C/c1cc(Cl)ccc1O)C1=NS(=O)(=O)c2ccccc21	none
Cn1cccc1/C=N/NC(=O)c1cccs1	none
S=c1[nH]c2ccc(Cl)cc2[nH]1	none
CCN(CC)c1ccc(C=Nc2cc(C)ccc2C)c(O)c1	GDH-TPI counter 38.0, BoNT A protease 72.4
Cc1ccc2c(c1)c(/C=C/c1cc[n+](C)cc1)c(C)n2C	Autofluor counter 20045
COc1ccc(/C=N/Nc2cc(C)nc(N3CCOCC3)n2)cc1	GDH-TPI counter 32.9
O=C(NCc1ccccc1)C1CCCN(C(=O)Nc2ccccc2)C1 (stereo unspecified)	Autofluor counter 20689, BoNT A protease inconclusive
COc1ccccc1CC(=O)Nc1ccc(S(=O)(=O)N2CC(C)CC(C)C2)cc1 (stereo unspecified)	none
COc1ccc(C(=O)/C=C/c2ccc(O)cc2)c2c1CC(O)C(C)(C)O2 (stereo unspecified)	GDH-TPI counter 33.3
Cc1cc(C(=O)NCC(c2cccs2)N2CCOCC2)ccc1[N+](=O)[O-] (stereo unspecified)	none
Cc1cccc(Cn2cnc3c(nnn3Cc3ccccc3F)c2=O)c1	Autofluor counter 22956
Cc1ccc2[nH]c3c(N4CCN(Cc5ccccc5)CC4)ncnc3c2c1	none
CN(Cc1ccccc1)S(=O)(=O)c1cccc2cccnc12	Autofluor counter 24517
COc1ccc(Cc2nnc3n2N=C(c2cc4ccccc4o2)CS3)cc1OC	GDH-TPI counter 41
CNc1nc(SCc2ccccc2Cl)nc2c1CCCC2	none
COc1cccc(C(=O)Nc2nnc(S(=O)(=O)Nc3cccc(C)c3)s2)c1	GDH-TPI counter 36.5
Fc1cccc(CN2CCN(c3ncccn3)CC2)c1	Autofluor counter 19248
O=C(CSc1nccn1Cc1ccco1)Nc1ccccc1	Autofluor counter inconclusive
CC1(C)CC(=O)C=C(c2ccc3c(c2)OCO3)C1	GDH-TPI counter 33
COC(=O)c1ccc(Sc2ccc(C)cc2)c(N)c1	Autofluor counter 24100
COc1cc2cc3c(N)c(C(=O)Nc4sc(C)c(C)c4C#N)sc3nc2cc1OC	none
COc1ccccc1NC(=O)/C(C#N)=C/C=C/c1ccco1	Autofluor counter 22514
CCN(CC)S(=O)(=O)N1CCC(C(=O)NC2CCCc3ccccc32)CC1 (stereo unspecified)	Autofluor counter 20617
COc1ccccc1N1CCN(C(=O)C(C)N(c2ccc(C)cc2)S(C)(=O)=O)CC1 (stereo unspecified)	none
CCCCOC(=O)Nc1ccc(N2CCCCC2)cc1	none
COc1ccccc1N1CCN(Cc2ccc(Br)s2)CC1	Autofluor counter 20319
COc1cccc(CNC(=O)CCCc2nnc3n(C)c(=O)c4sccc4n23)c1	none (no result: Autofluor counter, BoNT F protease, BoNT A protease, Anthrax LF prot)
COCCCN(C(=O)CCSc1ccc(F)cc1)c1c(N)n(Cc2ccccc2)c(=O)[nH]c1=O	none
Cc1cc(C)nc(N2CCC(C(=O)NCc3cccs3)CC2)n1	Autofluor counter 23240, BoNT A protease inconclusive
Cc1cc(OCC(=O)Nc2ccc(S(=O)(=O)N3CCN(C)CC3)cc2)ccc1Cl	Mtb FBA inh 141.3
CCOc1ccc(N=C(C)C2=C(O)c3ccccc3C2=O)cc1	none
CCC(C)n1c(=N)c(C#N)cc2c(=O)n3cc(C)ccc3nc21 (stereo unspecified)	none
CN(Cc1cccc(Cl)c1Cl)C(=O)c1cc(S(=O)(=O)N2CCOCC2)ccc1F	none
CC(C)(C)NC(=O)CN(C(=O)CS(=O)CC(=O)Nc1ccc(F)cc1)c1ccc(F)c(Cl)c1 (stereo unspecified)	Autofluor counter 20160
O=C(N/N=C/c1cc2ccccc2nc1Cl)/C(=C/c1cccs1)NC(=O)c1ccccc1	none
NCCC1CCCC(CCN)N1 (stereo unspecified)	none
O=C(COc1ccc(Br)cc1CO)Nc1ccc(S(=O)(=O)N2CCCCC2)cc1	none
CCCc1nn(C)c2c1C(c1cccnc1)C(C#N)=C(N)O2 (stereo unspecified)	Autofluor counter 23902
COc1cccc(NC(=O)c2ccc3c(c2)N(C)CCS3)c1	none
Cc1noc(NS(=O)(=O)c2ccc(NC(=O)c3nn(-c4ccc(F)cc4)ccc3=O)cc2)c1C	GDH-TPI counter 32
CCN(CC)c1ccc(/C=N/Nc2ccc(C)cc2)c(O)c1	none
Oc1ccccc1C1N=C(c2ccccc2)NC(c2ccccc2)=N1	Autofluor counter 22671
CCn1nc(NS(=O)(=O)c2ccccc2)c2cc3cccc(C)c3nc21	Autofluor counter 19546, BoNT A protease inconclusive
O=C1NC(=Nc2cccc(O)c2)S/C1=C\c1cccc([N+](=O)[O-])c1	GDH-TPI counter 32
Cc1cccc(OCc2nnc(SCC(=O)N3CCc4ccccc43)n2C)c1	Autofluor counter 24057
COc1ccc2nc(Cl)cc(Cl)c2c1	BoNT F protease inconclusive
COc1cc(CNc2ccc(C)c(C)c2)cc(OC)c1OC	Autofluor counter 17356
Cc1ccc(C(=O)N/N=C/c2ccc3c(c2)OCO3)o1	GDH-TPI counter 40
CN(Cc1ccccc1)c1nc(-c2cccc([N+](=O)[O-])c2)nc2ccccc12	none
CCCCc1nc2ccccc2c(=O)n1-c1ccccc1[N+](=O)[O-]	Autofluor counter inconclusive
COc1ccc(C(=O)N2CCC(n3c(C)nc4cc(F)ccc43)CC2)cc1	none
O=C(COC(=O)c1ccc(Br)o1)Nc1nc2ccccc2s1	Autofluor counter 16288
COc1ccc(/C=N/N=C2/NC(=O)C(CC(=O)O)S2)cc1OCc1ccc(Cl)cc1 (stereo unspecified)	GDH-TPI counter 57
